20 compounds from PubChem BioAssay can be followed below.

Unmarked numbers belong to inactive results. For some of these results: Potency and affinity values are given separately. Active and inactive are the calls of the source. Unless noted, no rule for the calls is given here.

Assay [1] in a line: antimalarial activity against Dd2 strain (AID 2302;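 active = growth inhibition above 50% at the single 2 µM test dose, taken to imply half-maximal potency below 2 µM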;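 also: 0% = DMSO untreated growth and 100% = chloroquine plus artemisinin killed control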). Particulars: P. falciparum Dd2 in RBCs, LDH growth readout, 72 h; at 2 µM; stronger effect = higher value.
Assay [2] is described as follows: HepG2 cytotoxicity, primary screen, cytotoxicity control for P. falciparum antimalarial project, cell-based, ATP luminescence (AID 2303;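 active = inhibition above 50%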;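 also: 0% = DMSO wells and 100% = digitonin-killed cells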). The note with it: HepG2 viability, 24-48 h, at 10 µM, stronger effect = higher value.
For assay [3], the target named is L-lactate dehydrogenase (Plasmodium falciparum (isolate CDC / Honduras)) (UniProt Q27743). Briefly: PfLDH activity inhibition – cell lysate, 3D7 strain, counter-screen for P. falciparum growth inhibition project (AID 2304).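 Also: 0% = vehicle and 100% = reference inhibitor.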 Particulars: P. falciparum 3D7 crude extract, LDH APAD/NBT absorbance; at 2 µM; stronger effect = higher value. (Counterscreens check selectivity or assay interference.)
Sequence of L-lactate dehydrogenase (Plasmodium falciparum (isolate CDC / Honduras)) (Q27743 whole entry, looked up): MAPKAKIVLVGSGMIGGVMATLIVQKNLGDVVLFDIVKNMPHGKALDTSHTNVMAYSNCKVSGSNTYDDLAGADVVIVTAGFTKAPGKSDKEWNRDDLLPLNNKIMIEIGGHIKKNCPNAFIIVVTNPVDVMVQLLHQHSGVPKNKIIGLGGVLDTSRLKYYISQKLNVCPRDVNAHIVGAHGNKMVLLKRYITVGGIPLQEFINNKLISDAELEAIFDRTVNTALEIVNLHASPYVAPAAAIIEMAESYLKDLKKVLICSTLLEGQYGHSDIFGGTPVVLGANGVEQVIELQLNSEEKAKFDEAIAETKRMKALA

Assay [4] in a line: inhibition of 3D7 malaria parasite growth – strain 3D7 (AID 2306).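 Also: 0% = DMSO wells and 100% = chloroquine plus artemisinin control wells.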 The note with it: P. falciparum 3D7 erythrocytic growth, LDH absorbance, 72 h; at 2 µM; stronger effect = higher value.
Assay [5] addresses Calcium-dependent protein kinase 1 (Plasmodium falciparum (isolate 3D7)) (UniProt P62344). Put plainly: PfCDPK1 kinase inhibitors, biochemical, TCAMS library (AID 1159585; cut-off not given, nearly all actives have IC50 up to about 0.98 µM;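 also: inhibitors leave more ATP so luminescence rises with inhibition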). Particulars: recombinant PfCDPK1, Kinase-Glo ATP depletion luminescence. In general terms: Kinase-Glo reads ATP consumption through a luciferase reaction.
The target of assay [6] is Plasmodium falciparum protein kinase 6 (PK6, PF3D7_1337100) (UniProt Q8IDW1). Briefly: PfPK6 kinase inhibitors, biochemical, TCAMS library (AID 1159586). The note with it: recombinant PfPK6, Kinase-Glo ATP depletion luminescence.
Sequence of Plasmodium falciparum protein kinase 6 (PK6, PF3D7_1337100) (Q8IDW1 1-305): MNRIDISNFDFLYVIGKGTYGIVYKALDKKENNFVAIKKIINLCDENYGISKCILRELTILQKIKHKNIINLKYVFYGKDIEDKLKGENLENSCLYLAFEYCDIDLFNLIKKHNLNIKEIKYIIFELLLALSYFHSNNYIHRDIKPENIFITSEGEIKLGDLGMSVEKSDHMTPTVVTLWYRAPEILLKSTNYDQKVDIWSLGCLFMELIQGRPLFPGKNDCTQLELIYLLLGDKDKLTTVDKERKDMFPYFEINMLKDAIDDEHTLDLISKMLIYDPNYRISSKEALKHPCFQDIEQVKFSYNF
The target in assay [7] is Protein kinase 7 (PK7), Plasmodium falciparum 3D7 (PF3D7_0213400) (UniProt Q7YTF7). Put plainly: inhibition of Plasmodium PK7 catalytic activity – biochemical, TCAMS antimalarial set, Kinase-Glo luminescence (AID 1159587). The note with it: recombinant PfPK7, Kinase-Glo ATP depletion luminescence.
Sequence of Protein kinase 7 (PK7), Plasmodium falciparum 3D7 (PF3D7_0213400) (Q7YTF7 1-343): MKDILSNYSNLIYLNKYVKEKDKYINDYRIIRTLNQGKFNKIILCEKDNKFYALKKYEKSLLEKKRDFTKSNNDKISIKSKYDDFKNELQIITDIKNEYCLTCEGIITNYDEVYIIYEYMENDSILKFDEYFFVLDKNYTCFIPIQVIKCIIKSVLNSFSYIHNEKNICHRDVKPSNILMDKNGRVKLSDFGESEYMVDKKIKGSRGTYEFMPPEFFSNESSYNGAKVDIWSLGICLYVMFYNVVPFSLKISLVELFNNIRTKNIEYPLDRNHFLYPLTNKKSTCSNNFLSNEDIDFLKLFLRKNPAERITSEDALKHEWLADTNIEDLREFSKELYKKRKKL
Assay [8] concerns the target Calcium-dependent protein kinase 4 (Plasmodium falciparum (isolate 3D7)) (UniProt Q8IBS5). Briefly: PfCDPK4 kinase inhibitors, biochemical, TCAMS library (AID 1159588; cut-off not given, nearly all actives have IC50 up to about 0.91 µM). Particulars: recombinant PfCDPK4, Kinase-Glo ATP depletion luminescence.

Sequence of Calcium-dependent protein kinase 1 (Plasmodium falciparum (isolate 3D7)) (P62344 whole entry, looked up): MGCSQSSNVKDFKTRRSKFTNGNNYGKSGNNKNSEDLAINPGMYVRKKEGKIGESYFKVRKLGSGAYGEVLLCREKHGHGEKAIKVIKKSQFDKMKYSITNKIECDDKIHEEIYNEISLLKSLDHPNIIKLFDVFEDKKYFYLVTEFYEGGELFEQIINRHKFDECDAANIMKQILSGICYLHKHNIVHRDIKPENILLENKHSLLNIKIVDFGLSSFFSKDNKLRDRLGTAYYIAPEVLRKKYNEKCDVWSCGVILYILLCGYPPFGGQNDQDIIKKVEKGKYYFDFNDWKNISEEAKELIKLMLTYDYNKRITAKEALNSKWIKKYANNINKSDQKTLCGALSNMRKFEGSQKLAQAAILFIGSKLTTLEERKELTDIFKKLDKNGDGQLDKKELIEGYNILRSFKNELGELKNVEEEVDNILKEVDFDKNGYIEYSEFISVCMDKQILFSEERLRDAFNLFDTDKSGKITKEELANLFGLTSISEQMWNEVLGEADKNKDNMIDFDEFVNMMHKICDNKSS
Sequence of Calcium-dependent protein kinase 4 (Plasmodium falciparum (isolate 3D7)) (Q8IBS5 whole entry, looked up): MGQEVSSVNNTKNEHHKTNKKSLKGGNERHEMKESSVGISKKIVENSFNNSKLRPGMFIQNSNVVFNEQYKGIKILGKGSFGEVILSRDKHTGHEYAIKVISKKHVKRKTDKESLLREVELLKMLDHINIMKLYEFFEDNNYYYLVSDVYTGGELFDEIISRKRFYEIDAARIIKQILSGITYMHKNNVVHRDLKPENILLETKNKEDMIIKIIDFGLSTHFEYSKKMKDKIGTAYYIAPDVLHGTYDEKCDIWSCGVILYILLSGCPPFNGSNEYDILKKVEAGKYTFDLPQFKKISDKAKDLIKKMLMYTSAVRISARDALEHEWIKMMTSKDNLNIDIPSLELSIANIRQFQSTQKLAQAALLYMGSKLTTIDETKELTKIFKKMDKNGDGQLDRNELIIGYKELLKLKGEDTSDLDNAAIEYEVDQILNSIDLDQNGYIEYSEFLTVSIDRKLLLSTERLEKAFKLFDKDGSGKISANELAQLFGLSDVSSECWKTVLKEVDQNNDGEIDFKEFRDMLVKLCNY

Turning to `COc1cc(NC(=O)/C=C/c2cc3ccccc3n2C)ccc1OCCN(C(C)C)C(C)C`, the results for the growth inhibition in assay [1] and in assay [4] were 68% (active) and 99% (active), respectively. Further, the inhibition in assay [2] is 16%; in assay [3], 4%. In addition, the result in assay [5], in assay [6], in assay [7] and in assay [8] was inactive.

For `COc1ccc(-c2cnc(N)c(-c3ccc(C(N)=O)cc3)c2)cc1OC`, the values for the growth inhibition in assay [1] and in assay [4] were 98% (active) and 96% (active), respectively. Further, the values for the inhibition in assay [2] and in assay [3] were 11% and 4%, respectively. The outcome in assay [5], in assay [6], in assay [7] and in assay [8] was inactive.

Turning to `CNCCNCc1ccc(-c2ccc(-c3nc4c(C)cccc4[nH]3)s2)cc1`, the growth inhibition is 26% in assay [1] and 97% (active) in assay [4]. In addition, the results for the inhibition in assay [2] and in assay [3] were 16% and 5%, respectively. Also, the result in assay [5], in assay [6], in assay [7] and in assay [8] was inactive.

In the case of `COc1ccccc1C1CCN(C2CCC(NC(=O)/C=C/c3cccc(Cl)c3)CC2)CC1` (stereo not given), the growth inhibition was 20% in assay [1] and 92% (active) in assay [4]. The inhibition in assay [2] was 54% (active); in assay [3] it was 3%. In addition, the result in assay [5], in assay [6], in assay [7] and in assay [8] was inactive.

As for `Cc1ccc(S(=O)(=O)NC2CCN(CCNC(=O)Nc3cc(C)nc4ccccc34)C2)cc1` (stereo not given), the growth inhibition is 42% in assay [1] and 97% (active) in assay [4]. Also, the inhibition was -2% in assay [2] and -3% in assay [3]. The outcome in assay [5], in assay [6], in assay [7] and in assay [8] was inactive.

In the case of `COc1ccc(CN2CCN(C(=O)c3cccs3)CC2)c(O)c1`, the growth inhibition in assay [1] was 2%; in assay [4], 97% (active). Also, the inhibition was 7% in assay [2] and 2% in assay [3]. Also, the outcome in assay [5], in assay [6], in assay [7] and in assay [8] was inactive.

For `CCOc1cc(C(=O)Nc2ccc3nc(N(CC)CC)cc(C)c3c2)cc(OCC)c1OCC`, the growth inhibition in assay [1] is 9%; in assay [4], 98% (active). Also, the inhibition in assay [2] was 16%; in assay [3], -2%. The result in assay [5], in assay [6], in assay [7] and in assay [8] was inactive.

Take `O=C(Nc1cccc(CN2CCCN(CC3CC3)CC2)c1)c1ccc(-c2ccccc2)cc1`: the growth inhibition in assay [1] is 5%; in assay [4], 96% (active). In addition, the inhibition in assay [2] was 15%; in assay [3], 6%. The outcome in assay [5], in assay [6], in assay [7] and in assay [8] was inactive.

As to `COc1cccc(-c2csc(C(=O)NC3CCCCN(Cc4ccc(C(C)(C)C)cc4)C3)c2)c1` (stereo not given), the growth inhibition in assay [1] is 66% (active); in assay [4], 97% (active). In addition, the values for the inhibition in assay [2] and in assay [3] were 9% and -2%, respectively. The result in assay [5], in assay [6], in assay [7] and in assay [8] was inactive.

Regarding `CCN1CCN(CCNc2c3ccccc3nc3ccccc23)CC1`, the growth inhibition in assay [1] was 8%; in assay [4], 93% (active). Besides, the values for the inhibition in assay [2] and in assay [3] were 45% and 0%, respectively. Also, the outcome in assay [5], in assay [6], in assay [7] and in assay [8] was inactive.

Consider `c1ccc2c(Nc3ccc(Cc4ccc(Nc5c6ccccc6nc6ccccc56)cc4)cc3)c3ccccc3nc2c1`, for which the growth inhibition in assay [1] and in assay [4] was 101% (active) each time. Besides, the results for the inhibition in assay [2] and in assay [3] were 93% (active) and 7%, respectively. For the same compound, the outcome in assay [5], in assay [6], in assay [7] and in assay [8] was inactive.

Consider `Cc1[nH]cnc1CSCCNC(=NCCCCCCCCN=C(NC#N)NCCSCc1nc[nH]c1C)NC#N`, for which the growth inhibition was 48% in assay [1] and 81% (active) in assay [4]. Besides, the inhibition in assay [2] was 1%; in assay [3], 0%. Besides, the result in assay [5], in assay [6], in assay [7] and in assay [8] was inactive.

For the compound `CCC1(CC)C(=O)N=C(N2CCCCC2)N(C)C1=O`, the growth inhibition in assay [1] was 66% (active); in assay [4], 89% (active). Further, the inhibition is -4% in assay [2] and 1% in assay [3]. In addition, the outcome in assay [5], in assay [6], in assay [7] and in assay [8] was inactive.

Turning to `CC(=O)c1ccc(NC(=O)CSc2nc(-c3ccccc3Cl)ns2)cc1`, the values for the growth inhibition in assay [1] and in assay [4] were 72% (active) and 89% (active), respectively. Moreover, the inhibition is -13% in assay [2] and -1% in assay [3]. The result in assay [5], in assay [6], in assay [7] and in assay [8] was inactive.

Regarding `Cc1[nH]c(C)c(-c2ccc(-c3cccc(OC(F)(F)F)c3)nc2)c(=O)c1Cl`, the growth inhibition in assay [1] was 97% (active); in assay [4], 98% (active). In addition, the figures for the inhibition in assay [2] and in assay [3] were 30% and -2%, respectively. For the same compound, the result in assay [5], in assay [6], in assay [7] and in assay [8] was inactive.

As for `O=C(Nc1ccc(N2CCN(Cc3c[nH]c4cc(F)ccc34)CC2)cc1)c1ccccc1-c1ccc(C(F)(F)F)cc1`, the growth inhibition in assay [1] is 7%; in assay [4], 85% (active). The inhibition in assay [2] is 20%; in assay [3], 9%. In addition, the result in assay [5], in assay [6], in assay [7] and in assay [8] was inactive.

For `N=C(N)c1ccc(-c2cc3ccc(C(=N)N)cc3[nH]2)cc1`, the growth inhibition in assay [1] and in assay [4] was 99% (active) each time. The values for the inhibition in assay [2] and in assay [3] were 18% and -2%, respectively. The outcome in assay [5], in assay [6], in assay [7] and in assay [8] was inactive.

With `CCCCCC(=O)N1CCOC(CCN2CCC(c3ccccc3)CC2)(c2ccc(Cl)c(Cl)c2)C1` (stereo not given), the growth inhibition in assay [1] was 51% (active); in assay [4], 89% (active). For the same compound, the figures for the inhibition in assay [2] and in assay [3] were 17% and 1%, respectively. In addition, the result in assay [5], in assay [6], in assay [7] and in assay [8] was inactive.

With `CC(C)Sc1nc(-c2ccccc2)nc2c1COC(C)(C)C2`, the growth inhibition in assay [1] is 41%; in assay [4], 98% (active). Also, the inhibition in assay [2] was 2%; in assay [3], -4%. Besides, the result in assay [5], in assay [6], in assay [7] and in assay [8] was inactive.

As for `Cc1[nH]c(C)c(-c2ccc(-c3ccc(OC(F)(F)F)cc3)nc2)c(=O)c1Br`, the growth inhibition in assay [1] and in assay [4] was 97% (active) throughout. Also, the inhibition in assay [2] was 26%; in assay [3], 3%. For the same compound, the result in assay [5], in assay [6], in assay [7] and in assay [8] was inactive.

For orientation: inhibition means the change of the read-out against control, counted positive when it falls.
